# The panel holds about 83,000 compounds, 20% with a hit somewhere; the sample as a whole holds those more often.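 Percent growth is the endpoint: 0 to 100 indicates growth inhibition (40 means 60% inhibition), 0 means no net growth, and negative values indicate cell death.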 Unmarked numbers belong to inactive results. Activity calls are given as the source filed them. The calls were made as follows: active = growth percent below 10; inactive = the rest.
# Test system: SW-620 colon
# Test: NCI-60 one-dose screen, 48 h (100 = growth as untreated, 0 = no growth, -100 = all killed)
# Settings: 10 µM unless noted
row,Structure (SMILES),growth
1,CCCCOc1ccc(C(N)Cc2ccccc2)cc1 (centres undefined),87.5%
2,Nc1c(F)cc(-c2nc3cc(F)ccc3[se]2)cc1F,95.2%
3,Nc1ccc(OCCNS(=O)(=O)c2cccc(S(=O)(=O)F)c2)c(Cl)c1,106%
4,Cn1cc(-c2csc(-c3cn(CCCCN4CCCCC4)c4ccc(F)cc34)n2)c2cccnc21,-69.9% (active)
5,CCCCCCCC(=O)OCC(=O)[C@]1(O)Cc2c(O)c3c(c(O)c2[C@@H](OC2CC(N)C(O)C(C)O2)C1)C(=O)c1c(OC)cccc1C3=O (some centres undefined),-62.5% (active)
6,CCCCCN(CCCCC)CC(O)c1cc(Cl)ccc1OC (centres undefined),25%
7,CC12CC=CCC1CCC1C2CCC2(C)C(c3ccc(=O)oc3)CCC12O (centres undefined),-58.9% (active)
8,COC(=O)[C@@H](C)C[C@H](Cc1ccccc1)NC(=O)c1csc([C@@H](C[C@H](C(C)C)N(C)C(=O)[C@@H](NC(=O)CN(C)C)C2CC2)OC(C)=O)n1,35.8%
9,CCCCNC(c1ccc(Cl)cc1)C(O)c1ccc(Cl)cc1 (centres undefined),2.85% (active)
10,C=CCn1cc(C=C2C(=O)N(C)C(=O)N(C)C2=O)c2ccccc21,97.9%
11,COc1ccc2nc(NC(=O)COc3cc(/C=C\c4cc(OC)c(OC)c(OC)c4)ccc3OC)sc2c1,25.5%
12,O=C1CN=C(c2ccc(Cl)cc2)c2sccc2N1,110%
13,COP(=O)(OC)C(O)c1ccc(Cl)cc1 (centres undefined),101%
14,C=CC[Se]C(=O)c1ccccc1OC(C)=O,11.1%
15,C[C@]12CCc3sc(-c4ccccc4O)nc3C1=CC[C@@H]1[C@@H]2CC[C@]2(C)C(=O)CC[C@@H]12,103%
16,C[C@]12CC[C@@H]3c4ccc(Oc5nc(N6CC6)nc(N6CC6)n5)cc4CC[C@H]3[C@@H]1CCC2=O,25.1%
17,O=C(Nc1ccncc1F)c1cn(CC2CC2)c2ccccc12,105%
18,CC1=C(CNO)C2=C(C)C3(CC3)[C@@](C)(O)C(=O)C2=C1,65.7%
19,Nc1nnnc2nc[nH]c12,11%

row,Structure (SMILES),growth
1,CC(=O)Nc1nc2c(s1)CC[C@@]1(C)C2=CC[C@H]2[C@@H]3CC[C@H](O)[C@@]3(C)CC[C@@H]21,44.8%
2,CC[CH2][Sn]([Cl])([Cl])[CH2]CC,36.9%
3,O=C([O][Hg][c]1ccccc1)c1ccccc1,-49.6% (active)
4,C[S+]1C=Cc2ccccc2C1c1ccc(Cl)cc1 (centres undefined),112%
5,CC(C)CCC(=O)O[C@H]1CC[C@H]2[C@@H]3CCC4=CC(=O)CC[C@]4(C)[C@H]3CC[C@]12C,94.5%
6,NC(=Nc1ccccc1)N[N+](=O)[O-],97.8%
7,O=C(CC1(O)C(=O)N(Cc2ccccc2)c2ccc(Cl)cc21)c1ccc(C(=O)NCC2CCC3(CC2)OOC2(CCCCC2)OO3)cc1 (centres undefined),-56.5% (active)
8,Fc1ccc(N2COOC3(OOC2)C2CC4CC(C2)CC3C4)cc1,109%
9,COc1ccc([As]=[As]c2ccc(OC)c(NCS(=O)(=O)O)c2)cc1NCS(=O)(=O)O (centres undefined),-1.05% (active)
10,CC1=C(O)[C@@](C)(CCCCC[C@H](C)CCCCc2ccc(O)cc2)OOC1=O,109%
11,Cc1cc(N(CCCl)CCCl)ccc1C=Nc1ccc(-c2csc(Cc3ccccc3)n2)cc1,83.2%
12,C[C@@H]1O[C@@H](O[C@H]2C[C@@H](O)[C@]3(CO)C4C(CC[C@]3(O)C2)[C@@]2(O)CC[C@H](C3=CC(=O)OC3)[C@@]2(C)C[C@H]4O)[C@H](O)[C@H](O)[C@H]1O (some centres undefined),-76.9% (active)
13,CCC(O)(CN)c1ccccc1 (centres undefined),100%
14,CC[C@H](C)[C@H](NC(=O)[C@H]1CCCCN1C)C(=O)N(C)[C@H](CCc1nc(C(=O)N[C@@H](Cc2ccccc2)C[C@H](C)C(=O)OC)cs1)C(C)C,28%
15,COC(=O)CC12CC(NC(=O)c3csc([C@@H](C[C@H](C(C)C)N(C)C(=O)[C@@H](NC(=O)[C@H]4CCCCN4C)C(C)C)OC(C)=O)n3)(C1)C2,29%
16,CCC[CH2][Sn]([CH2]CCC)([CH2]CCC)[O]c1ccc(Cl)cc1Cl,-92.9% (active)
17,O=C1OCCC1Br (centres undefined),103%
18,CC(=O)ONc1ccc([N+](=O)[O-])c(C(F)(F)F)c1,102%

# Test system: MCF7 breast
# Test: as above
# Settings: 10 µM unless noted
row,Structure (SMILES),growth
1,CCCCOc1ccc(C(N)Cc2ccccc2)cc1 (centres undefined),81.7%
2,Nc1c(F)cc(-c2nc3cc(F)ccc3[se]2)cc1F,2.27% (active)
3,Nc1ccc(OCCNS(=O)(=O)c2cccc(S(=O)(=O)F)c2)c(Cl)c1,85.3%
4,Cn1cc(-c2csc(-c3cn(CCCCN4CCCCC4)c4ccc(F)cc34)n2)c2cccnc21,-55.9% (active)
5,CCCCCCCC(=O)OCC(=O)[C@]1(O)Cc2c(O)c3c(c(O)c2[C@@H](OC2CC(N)C(O)C(C)O2)C1)C(=O)c1c(OC)cccc1C3=O (some centres undefined),-94.4% (active)
6,CCCCCN(CCCCC)CC(O)c1cc(Cl)ccc1OC (centres undefined),15.8%
7,CC12CC=CCC1CCC1C2CCC2(C)C(c3ccc(=O)oc3)CCC12O (centres undefined),-21.6% (active)
8,COC(=O)[C@@H](C)C[C@H](Cc1ccccc1)NC(=O)c1csc([C@@H](C[C@H](C(C)C)N(C)C(=O)[C@@H](NC(=O)CN(C)C)C2CC2)OC(C)=O)n1,17.7%
9,CCCCNC(c1ccc(Cl)cc1)C(O)c1ccc(Cl)cc1 (centres undefined),3.13% (active)
10,C=CCn1cc(C=C2C(=O)N(C)C(=O)N(C)C2=O)c2ccccc21,88.3%
11,COc1ccc2nc(NC(=O)COc3cc(/C=C\c4cc(OC)c(OC)c(OC)c4)ccc3OC)sc2c1,16.9%
12,O=C1CN=C(c2ccc(Cl)cc2)c2sccc2N1,96.5%
13,COP(=O)(OC)C(O)c1ccc(Cl)cc1 (centres undefined),98.4%
14,C=CC[Se]C(=O)c1ccccc1OC(C)=O,-5.53% (active)
15,C[C@]12CCc3sc(-c4ccccc4O)nc3C1=CC[C@@H]1[C@@H]2CC[C@]2(C)C(=O)CC[C@@H]12,93.3%
16,C[C@]12CC[C@@H]3c4ccc(Oc5nc(N6CC6)nc(N6CC6)n5)cc4CC[C@H]3[C@@H]1CCC2=O,20.6%
17,O=C(Nc1ccncc1F)c1cn(CC2CC2)c2ccccc12,94.9%
18,CC1=C(CNO)C2=C(C)C3(CC3)[C@@](C)(O)C(=O)C2=C1,10.6%
19,Nc1nnnc2nc[nH]c12,15.3%

row,Structure (SMILES),growth
1,CC(=O)Nc1nc2c(s1)CC[C@@]1(C)C2=CC[C@H]2[C@@H]3CC[C@H](O)[C@@]3(C)CC[C@@H]21,24.6%
2,CC[CH2][Sn]([Cl])([Cl])[CH2]CC,50.4%
3,O=C([O][Hg][c]1ccccc1)c1ccccc1,-57.7% (active)
4,C[S+]1C=Cc2ccccc2C1c1ccc(Cl)cc1 (centres undefined),84.5%
5,CC(C)CCC(=O)O[C@H]1CC[C@H]2[C@@H]3CCC4=CC(=O)CC[C@]4(C)[C@H]3CC[C@]12C,105%
6,NC(=Nc1ccccc1)N[N+](=O)[O-],100%
7,O=C(CC1(O)C(=O)N(Cc2ccccc2)c2ccc(Cl)cc21)c1ccc(C(=O)NCC2CCC3(CC2)OOC2(CCCCC2)OO3)cc1 (centres undefined),17.4%
8,Fc1ccc(N2COOC3(OOC2)C2CC4CC(C2)CC3C4)cc1,76.1%
9,COc1ccc([As]=[As]c2ccc(OC)c(NCS(=O)(=O)O)c2)cc1NCS(=O)(=O)O (centres undefined),-67.5% (active)
10,CC1=C(O)[C@@](C)(CCCCC[C@H](C)CCCCc2ccc(O)cc2)OOC1=O,98.8%
11,Cc1cc(N(CCCl)CCCl)ccc1C=Nc1ccc(-c2csc(Cc3ccccc3)n2)cc1,44.5%
12,C[C@@H]1O[C@@H](O[C@H]2C[C@@H](O)[C@]3(CO)C4C(CC[C@]3(O)C2)[C@@]2(O)CC[C@H](C3=CC(=O)OC3)[C@@]2(C)C[C@H]4O)[C@H](O)[C@H](O)[C@H]1O (some centres undefined),-48.1% (active)
13,CCC(O)(CN)c1ccccc1 (centres undefined),102%
14,CC[C@H](C)[C@H](NC(=O)[C@H]1CCCCN1C)C(=O)N(C)[C@H](CCc1nc(C(=O)N[C@@H](Cc2ccccc2)C[C@H](C)C(=O)OC)cs1)C(C)C,20.5%
15,COC(=O)CC12CC(NC(=O)c3csc([C@@H](C[C@H](C(C)C)N(C)C(=O)[C@@H](NC(=O)[C@H]4CCCCN4C)C(C)C)OC(C)=O)n3)(C1)C2,20.4%
16,CCC[CH2][Sn]([CH2]CCC)([CH2]CCC)[O]c1ccc(Cl)cc1Cl,-93% (active)
17,O=C1OCCC1Br (centres undefined),101%
18,CC(=O)ONc1ccc([N+](=O)[O-])c(C(F)(F)F)c1,93.6%
